# Compound activity (PubChem)
# Only some compounds are listed: those with a hit (about 3% of all), similar ones and a draw of the others.
# Sm TGR inh = qHTS Assay for the Inhibitors of Schistosoma Mansoni Peroxiredoxins | Schistosoma mansoni thioredoxin glutathione reductase (TGR), Q962Y6 | 360,000 tested, 3% active | AID 485364, 2010 | purified TGR, DTNB reduction, TNB absorbance 405 nm | Potency, µM (series often up to 114 µM), usual class: inhibitors; active means well fitted inhibition curve with a large enough effect; inconclusive means small, poorly fitted or top-dose-only effect; inactive means no such curve, though single readings can be large or run the other way; further: nearly all actives have a fitted effect of over 60% in size
#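 First, TGR (20 nM dispensed) and NADPH were mixed with compound. Second, a 15 min room-temperature incubation followed. Third, further NADPH and then DTNB were added to start the reaction. Finally, TNB absorbance was monitored kinetically.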
# SARS PLpro yeast-1 = qHTS of Yeast-based Assay for SARS-CoV PLP | AID 485353, 2010 | Potency, µM (titrated, usually from 32.9 µM), usual class: activators | 330,000 tested, 0.19% active | S. cerevisiae expressing SARS-CoV PLpro, growth rescue; calls by dose curve; further: nearly all actives have a fitted effect of over 55% in size
# SARS PLpro yeast-2 = qHTS of Yeast-based Assay for SARS-CoV PLP: Hit Validation | shares compounds with SARS PLpro yeast-1 | yeast expressing SARS-CoV PLpro, growth phenotype rescue | calls only | 1,000 tested, 19% active | AID 652038, 2013; call rule not given here
# A number is an active result; 0 = inactive; ? = inconclusive; - = not tested or not shown; + = active, no number; [ ] = dose if it differs, or a comment.
SMILES,Sm TGR inh,SARS PLpro yeast-1,SARS PLpro yeast-2
CC(=O)Nc1nc2n(n1)C(c1ccc(F)cc1)C=C(c1ccc(Cl)cc1)N2 (centres undefined),0,-,-
COc1ccc(CC(=O)NCc2ccc3c(c2)CCN3C(=O)c2ccc(C)cc2)cc1OC,0,-,-
Cc1cc(NC(=O)CN2C(=O)c3cccnc3Sc3ccccc32)ccc1Br,0,-,-
CCOc1ccc(CCNC(=O)c2cnc3c(-c4ccc(F)cc4)c(C)nn3c2C)cc1OCC,0,-,-
O=C(CC(CC(=O)c1ccccc1)c1ccccc1)c1ccccc1,0,0,-
COc1ccc(C(=O)CC2(O)C(=O)Nc3c(C)cccc32)c(OC)c1OC (centres undefined),0,-,-
Cc1cc(Cl)ccc1NC(=S)Nc1ccccn1,0,5µM,+
CCOc1ccc(CNC(=O)Cn2c(=O)c3cccn3c3ccc(F)cc32)cc1OC,0,-,-
Cc1ccc(S(=O)(=O)N2CCN(Cc3ccccc3Cl)CC2)cc1,0,-,-
CCOC(=O)N1CCN(CCC(=O)Nc2ccccc2OC)CC1,?,?,0
Cc1oc(-c2ccccc2Cl)nc1CSc1nc2ncccc2[nH]1,0,-,-
O=c1c2ccccc2nc(N/N=C/c2ccc(O)cc2)n1O,0,0,-
CC(C)COCC1CC2(CC(C)(c3csc(N)n3)OC2=O)C(=O)O1 (centres undefined),?,0,-
CCCCCN(C(=O)NC(=O)Nc1ccccc1C)S(=O)(=O)c1ccccc1,0,?,0
COc1ccc(C(C(=O)NCc2ccccc2)N(C(=O)Cn2nnc3ccccc32)c2ccc(OC)cc2)cc1 (centres undefined),0,-,-
Cc1ccc(C)c(CN2C(=O)c3ccccc3S(=O)c3ccc(C(=O)NCCc4ccc(Cl)cc4)cc32)c1 (centres undefined),0,-,-
CC1=NOC2(C1)N(C)c1ccccc1C2(C)C (centres undefined),0,0,-
CC(C(=O)Nc1cc(C(F)(F)F)ccc1Cl)n1nnc2sc3c(c2c1=O)CCCC3 (centres undefined),0,-,-
N#Cc1ccc2c(c1)C[C@]1(CCCCN3C(=O)c4ccccc4C3=O)Oc3c(c(=O)oc4ccccc34)C2O1,0[22.9 µM],0[6.58 µM],-
CCCCN(C)CCCNC(=O)c1ccc2nc(N3CCCCC3)sc2c1,0,-,-
CCN1CCN(c2ncnc3c2cnn3-c2ccc(C)c(Cl)c2)CC1,0,-,-
COc1ccccc1NC1=C(Cl)C(=O)N(c2ccccc2)C1=O,0,0,-
Nc1nc(N2CCN(C(=O)c3ccco3)CC2)nc2ccccc12,0,0,-
Cc1c(NC(=O)COc2ncnc3c(Cl)cc(Cl)cc23)c(=O)n(-c2ccccc2)n1C,0,?,0
C#Cc1ccc([C@H]2C=C(C(=O)NCc3ccccc3)O[C@@H](OCC)[C@@H]2CCCO)cc1,0,0,-
SMILES,Sm TGR inh,SARS PLpro yeast-1,SARS PLpro yeast-2
O=C(c1cc(S(=O)(=O)N2CCCC2)c[nH]1)N1CCN(c2cccc(Cl)c2)CC1,0,-,-
O=C(Cc1ccc(Cl)cc1)Nc1cccc(S(=O)(=O)N2CCCCC2)c1,0,0,-
COc1ccccc1C(OC(=O)c1cccs1)C(=O)NCC1CCCO1 (centres undefined),0,0,-
CCN(Cc1ccccc1)S(=O)(=O)c1ccc(C(=O)N2CCN(c3nc4ccccc4s3)CC2)cc1,0,2.8µM,0
CC(=O)Oc1ccc(C(=O)[C@H]2[C@H]3C(=O)N(c4ccc5ccccc5c4)C(=O)[C@H]3[C@@H]3C=CC=NN32)cc1,0,3.2µM,0
CNC(=S)N/N=C/C1=CCC2CC1C2(C)C (centres undefined),0,13µM,+
Cc1ccc2nc(Cl)c3cc(C(=O)NCCCN(C)Cc4ccccc4)sc3c2c1,0,-,-
NNC(=O)CN1CCCc2ccccc21,0,0,-
O=C(O)/C=C/C(=O)NCCc1ccccc1,0,0,-
CCOc1ccccc1NC(=S)Nc1ccccc1F,0,?,0
Cc1ccc(/C=N/Nc2nc3ccccc3[nH]2)s1,0,2.82µM,0
Cc1cc(C)nc(Sc2ccc(C=O)cc2[N+](=O)[O-])n1,-,0,-
CC(C)CCn1c(=O)c2sccc2n2c(CCCC(=O)NC3CCC(C)CC3)nnc12 (centres undefined),0,-,-
CCc1ccc(OCc2nnc(SCCN3CCOCC3)n2CC)cc1,0,?,0
CC(C)Nc1nc2c(S(=O)(=O)c3cccc(Cl)c3)nnn2c2ccsc12,0,-,-
COC(=O)c1cc2oc3ccccc3c2n1CC(=O)Nc1ccc(Cl)cc1F,0,-,-
COc1cc2ccccc2cc1C(=O)N1CCCC(C(F)(F)F)C1 (centres undefined),0,0,-
COc1cccc(Cn2c(CNC(=O)Cc3cccc(C)c3)nc3cccnc32)c1,0,-,-
CNc1nc(-c2ccccn2)nnc1-c1ccccc1,0,?,0
O=C(CN1CCN(Cc2ccc(F)cc2Cl)C1=O)NCCc1ccccc1,0,0,-
C#CCNC(=O)C1=C[C@H](c2coc3ccccc3c2=O)C[C@H](OCCCCO)O1,?,0,-
COc1cccc(CCNC(=O)c2c(O)nc3cc(C)ccn3c2=O)c1,0,-,-
Cc1ccc(NC(=O)C(=O)NCC(c2cccnc2)N2CCN(Cc3ccccc3)CC2)cc1Cl (centres undefined),0,-,-
O=C1NNC(c2ccccc2)=N/C1=C\c1ccccc1,0,0,-
NC(=O)C1CCN(C(=O)c2cc(Cl)c3c(c2)OCCO3)CC1,-,2.5µM,0
SMILES,Sm TGR inh,SARS PLpro yeast-1,SARS PLpro yeast-2
COc1ccc(OCC(=O)Sc2ccc(C)cc2)cc1,3.16µM,2.82µM,0
COc1cc(NC(=O)c2cccc([N+](=O)[O-])c2C)ccc1NC(=O)c1ccco1,0,2.8µM,0
COc1cc(NC(=O)c2cc([N+](=O)[O-])ccc2N2CCOCC2)ccc1NC(=O)c1ccco1,0,0,-
O=c1c2ccccc2nc(N/N=C/c2c(O)ccc3ccccc23)n1O,0,13µM,+
O=c1c(-c2ccc(F)cc2)[n+]([O-])c2ccccc2n1OCc1ccccn1,-,0,-
O=S(=O)(c1ccccc1)c1nc(-c2ccccc2Cl)oc1N1CCCCCC1,0,-,-
CN(C)c1cccc(C(=O)Nc2nc3ccc(S(=O)(=O)N4CCCC4)cc3s2)c1,0,-,-
Cc1cc(C)c(S(=O)(=O)c2ccccc2)c(N(C)C)n1,0,0,-
CCN(CC)CCN(C(=O)c1cccc(N2C(=O)CCC2=O)c1)c1nc2cc3c(cc2s1)OCO3,0,0,-
CC1=C(C(=O)OCc2ccc([N+](=O)[O-])cc2)N2C(=O)C(NC(=O)Cc3ccccc3)C2SC1 (centres undefined),0,0,-
COC(=O)c1cc(C)nc2c1c(=O)nc(SCc1cccc(C)c1)n2C1CC1,0,-,-
COc1cccc2cc(C(=O)NCCc3c(C)[nH]c4ccc(Br)cc34)c(=O)oc12,0,-,-
CCOc1ccc(NC(=O)CC2C(=O)N(CC)C(=S)N2CCN2CCOCC2)cc1 (centres undefined),0,0,-
O=C(CCc1nc(-c2ccccc2F)no1)Nc1cccc(C(F)(F)F)c1,0,-,-
CCCCNC(=O)CC1Nc2cc(C)c(C)cc2NC1=O (centres undefined),0,-,-
COc1cc(/C=N/NC(=O)/C(=C\c2ccc([N+](=O)[O-])cc2)NC(=O)c2ccccc2)cc(OC)c1O,0,0,-
